{"source": "PubChem BioAssay AID1566", "about": "(Sanford-Burnham Center for Chemical Genomics, 2009)", "note": "In all, about 290,000 compounds went through this assay and about 1,800 (0.62%) were called active. Cut-off read from the data, not from the text of the source: active = inhibition above about 50%; inactive = the rest. Many of the other results were omitted from the sample, so actives are more common in it than they were.", "data": [{"experiment": "NOD2 signaling inhibitors, cell-based, luminescence, uHTS, HEK293 (AID 1566)", "details": "HEK293 NOD2/NF-kB luciferase reporter, at 4 µM, active compounds read high", "values": [{"smiles": "O=[N+]([O-])c1ccc(CSc2nnc(Cc3ccccc3)o2)cc1", "inhibition": "1.1% (inactive)"}, {"smiles": "Cn1c(=O)c2c(nc(CN3CCN(c4ccccc4F)CC3)n2CCN2CCOCC2)n(C)c1=O", "inhibition": "9% (inactive)"}, {"smiles": "COc1ccccc1NCC(=O)N/N=C/c1c(O)ccc2ccccc12", "inhibition": "25% (inactive)"}, {"smiles": "CN=c1scc(-c2ccccc2Br)n1/N=C/c1ccc[nH]1", "inhibition": "42.5% (inactive)"}, {"smiles": "CCOC(=O)CSc1nc(C)c2ccccc2n1", "inhibition": "3.1% (inactive)"}, {"smiles": "Cc1ccc2nc(NC(=O)COC(=O)c3ccccn3)sc2c1", "inhibition": "-25.5% (inactive)"}, {"smiles": "CCOc1cccc(-c2nnc3sc(C4CCCCC4)nn23)c1", "inhibition": "20.8% (inactive)"}, {"smiles": "COCCn1c(C)cc(C2=NNC(=Nc3ccccc3F)SC2)c1C", "inhibition": "61.6% (active)"}, {"smiles": "O=C(Cc1ccccc1)NNC(=O)C1CC=CCC1", "note": "(centres undefined)", "inhibition": "5.2% (inactive)"}, {"smiles": "N#Cc1c(-c2ccccc2)cc(-c2ccccc2)nc1SCc1nnc(-c2ccccc2)o1", "inhibition": "15.7% (inactive)"}, {"smiles": "COc1ccccc1NC(=O)CN1CCCCC1", "inhibition": "-4.7% (inactive)"}, {"smiles": "Clc1ccc(-n2ncc3c(N4CCCCCC4)ncnc32)cc1", "inhibition": "70.6% (active)"}, {"smiles": "COc1ccc(NC(=O)c2cccc(OC(=S)N3CCOCC3)c2)cc1", "inhibition": "18.5% (inactive)"}, {"smiles": "O=C(CCl)N(c1ccccc1)C1CCCCC1", "inhibition": "52.5% (active)"}, {"smiles": "CC(=O)CSc1nnc(Cc2ccc([N+](=O)[O-])cc2)o1", "inhibition": "9.2% (inactive)"}, {"smiles": "CC(=O)N/C(=C\\c1ccc2c(c1)OCO2)C(=O)NC(C(=O)O)c1ccccc1", "note": "(centres undefined)", "inhibition": "19.8% (inactive)"}, {"smiles": "Cc1ccc(N=C2C(=O)Nc3ccccc32)cc1", "inhibition": "4% (inactive)"}, {"smiles": "CCN(CC)C(=O)c1ccc2c(=O)n(CCOC)c(=S)[nH]c2c1", "inhibition": "17.5% (inactive)"}, {"smiles": "CCOC(=O)/C(C#N)=C1/SC(CC)C(=O)N1c1ccc(Br)cc1", "note": "(centres undefined)", "inhibition": "-8.1% (inactive)"}, {"smiles": "CC(C)(C)c1cc(-c2n[nH]c(=S)n2-c2ccc(Cl)cc2)n[nH]1", "inhibition": "6.2% (inactive)"}, {"smiles": "O=C(COc1ccc(Cl)cc1)NNC(=S)NCc1ccccc1", "inhibition": "-20.7% (inactive)"}, {"smiles": "CC(=O)Nc1cccc(NC(=O)CSc2nnc(NC(=O)C3CC3)s2)c1", "inhibition": "2.1% (inactive)"}, {"smiles": "COc1ccc2c(c1)N(C(=O)CN1C(=O)C3CCCCC3C1=O)C(C)(C)C=C2C", "note": "(centres undefined)", "inhibition": "-4.7% (inactive)"}, {"smiles": "Cc1ccc(Cn2c(SC3CCOC3=O)nc3ccccc3c2=O)cc1", "note": "(centres undefined)", "inhibition": "-3.1% (inactive)"}, {"smiles": "NS(=O)(=O)c1ccc(CCNc2ncnc3sccc23)cc1", "inhibition": "34.1% (inactive)"}, {"smiles": "CCCNC(=O)c1cc(S(=O)(=O)N2CCc3ccccc32)cn1C", "inhibition": "52.1% (active)"}, {"smiles": "COc1ccc(C(=O)c2cnc3ccccc3c2-c2ccccc2)cc1", "inhibition": "29.3% (inactive)"}, {"smiles": "CCOc1ccccc1NC(=S)N(CCN(C)C)C(C)c1ccncc1", "note": "(centres undefined)", "inhibition": "-15.1% (inactive)"}, {"smiles": "Cc1cc2cc(CNC(=S)Nc3ccc(OC(F)F)cc3)ccc2[nH]1", "inhibition": "4.6% (inactive)"}, {"smiles": "COCc1ccc(CN2CCC(C(=O)Nc3cccc(-c4cscn4)c3)CC2)o1", "inhibition": "7.2% (inactive)"}, {"smiles": "CC(=O)Nc1ccc(/C(C)=N/NC(=O)c2ccc(CN3CCOCC3)cc2)cc1", "inhibition": "6.9% (inactive)"}, {"smiles": "Cc1c(-c2nc(-c3ccc(C(F)(F)F)cc3)no2)n(C)oc1=O", "inhibition": "-51.2% (inactive)"}, {"smiles": "CN1CCN(c2ccc(-c3ccc4ccccc4n3)cc2)CC1", "inhibition": "79.9% (active)"}, {"smiles": "Cc1cc(C(=O)N/N=C/c2ccc([N+](=O)[O-])o2)c(C)o1", "inhibition": "35.5% (inactive)"}, {"smiles": "c1ccc2c(c1)SCc1nnc(-c3ccncc3)n1-2", "inhibition": "5.9% (inactive)"}, {"smiles": "CC[N+](CC)(CCO)CCCN1C(=O)C2CC=C(Cl)CC2C1=O", "note": "(centres undefined)", "inhibition": "1.4% (inactive)"}, {"smiles": "Cc1sc2c(=O)n3c(nc2c1C(=O)NC1CCCCC1)CCCCC3", "inhibition": "16.8% (inactive)"}, {"smiles": "COc1ccc(S(=O)(=O)N2CCC(N3CCN(c4ccccc4)CC3)CC2)cc1", "inhibition": "16.7% (inactive)"}, {"smiles": "Cc1ccc(S(=O)(=O)Nc2ccccc2C(N)=O)cc1", "inhibition": "0.2% (inactive)"}, {"smiles": "O=C(/C=C/c1cn(-c2ccccc2)nc1-c1cccnc1)N1CCCCC1", "inhibition": "10% (inactive)"}, {"smiles": "Cc1ccc(NC(=O)N2CCCC2C(=O)Nc2ccc3c(c2)OCCO3)cc1", "note": "(centres undefined)", "inhibition": "-15.1% (inactive)"}, {"smiles": "Cc1ccc(-n2nc3c(=O)n(CCCC(=O)N4CCC(C)CC4)nc(C)c3c2C)cc1", "inhibition": "27.9% (inactive)"}, {"smiles": "O=C(c1ccc(Cn2c(=O)[nH]c3ccccc3c2=O)cc1)N1CCN(c2ccccn2)CC1", "inhibition": "15.4% (inactive)"}, {"smiles": "Cc1ccc(C(=O)N/C(=C\\c2ccc(-c3ccccc3[N+](=O)[O-])o2)C(=O)NCCCN2CCOCC2)cc1", "inhibition": "38.2% (inactive)"}, {"smiles": "CC(=O)Oc1cccc(NC(=O)c2ccc3c(c2)C(=O)N(CC(C)C)C3=O)c1", "inhibition": "-7.8% (inactive)"}, {"smiles": "O=C(O)c1ccc(N/N=C/c2ccc3c(c2)OCO3)cc1", "inhibition": "66.8% (active)"}, {"smiles": "CCC1C/C(=C\\c2cccnc2)C(=O)/C(=C/c2cccnc2)C1", "note": "(centres undefined)", "inhibition": "94.6% (active)"}, {"smiles": "Cc1ccc(CC(=O)Nc2ccc(C(=O)N3CCCCC3)cc2)cc1", "inhibition": "0.3% (inactive)"}, {"smiles": "COc1ccc(CNCCNC(=O)c2nonc2N)cc1OC", "inhibition": "11.4% (inactive)"}, {"smiles": "CCCCCCc1cc2cc(C(=O)Nc3ccccc3)c(=O)oc2cc1O", "inhibition": "-36.8% (inactive)"}, {"smiles": "CCCc1nc2ccccc2c(C(=O)OCC(=O)Nc2cccc(S(=O)(=O)N3CCOCC3)c2)c1CC", "inhibition": "-4.4% (inactive)"}, {"smiles": "Cc1csc2c(=O)sc(NC(=O)c3cccs3)nc12", "inhibition": "25.6% (inactive)"}, {"smiles": "Cc1sc2nc3c(C(=O)N4CCN(c5ccccn5)CC4)cccn3c(=O)c2c1C", "inhibition": "3.3% (inactive)"}, {"smiles": "CNC(=O)C(=O)NCC1OCCN1S(=O)(=O)c1ccc(OC)c(OC)c1", "note": "(centres undefined)", "inhibition": "-11.3% (inactive)"}, {"smiles": "Cc1c(OCC(=O)NC(Cc2ccc(Cl)cc2)C(=O)O)ccc2c3c(c(=O)oc12)CCCC3", "note": "(centres undefined)", "inhibition": "7.1% (inactive)"}, {"smiles": "COc1ccc(NC(=O)c2cc3ccccc3cc2OC)cc1", "inhibition": "-18.7% (inactive)"}, {"smiles": "Cc1ccc(CN(CC(=O)NCCc2ccccc2)C(=O)CCCC(=O)Nc2cc(C)on2)cc1", "inhibition": "-8.6% (inactive)"}, {"smiles": "COCCn1c(C)cc(C2=NNC(=Nc3ccccc3)SC2)c1C", "inhibition": "-146% (inactive)"}, {"smiles": "O=C(Nc1ccc2cn[nH]c2c1)c1ccc(Cl)c(S(=O)(=O)N2CCOCC2)c1", "inhibition": "-3.7% (inactive)"}]}]}
